Results filed as inconclusive are left out. Calls of active or inactive are those of the source. Calls follow the shape of the dose curve; as a rule, active = well fitted curve in the direction sought with a large enough effect; inconclusive = small, poorly fitted or top-dose-only effect, or another doubt; inactive = no such curve, though single readings can be large; an effect the other way counts as inactive or inconclusive.
What was measured:
C33A = assay: Primary qHTS to identify gynecologic anti-cancer compounds using libraries of approved drugs and bioactive compounds (AID 1345084); conditions: Gynecologic cancer cell panel viability, ATPlite luminescence, 48 h; series mostly up to 57.5 µM; also: nearly all actives have a fitted effect of over 55% in size; also: potency is read from the fitted curve at half-maximal effect
Outline: (§1)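 Cytotoxicity screen measuring ATP content by luciferase luminescence. Each compound is applied at five concentrations for 48 h at 37 C with 5% CO2.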

Es-2 = assay: as above; conditions: Gynecologic cancer cell panel viability, ATPlite luminescence, 48 h; series mostly up to 57.5 µM
Outline: as §1

HeLa = assay: as above; conditions: Gynecologic cancer cell panel viability, ATPlite luminescence, 48 h; series mostly up to 57.5 µM
Outline: as §1

Hek293T = assay: as above; conditions: Gynecologic cancer cell panel viability, ATPlite luminescence, 48 h, control line for the selectivity index; series mostly up to 57.5 µM
Outline: as §1

JEG-3 = assay: as above; conditions: Gynecologic cancer cell panel viability, ATPlite luminescence, 48 h; series mostly up to 57.5 µM
Outline: as §1

PA-1 = assay: as above; conditions: Gynecologic cancer cell panel viability, ATPlite luminescence, 48 h; series mostly up to 57.5 µM
Outline: as §1

SKOV3 = assay: as above; conditions: Gynecologic cancer cell panel viability, ATPlite luminescence, 48 h; series mostly up to 57.5 µM
Outline: as §1

Tov-21-G = assay: as above; conditions: Gynecologic cancer cell panel viability, ATPlite luminescence, 48 h; series mostly up to 57.5 µM
Outline: as §1

Tov112D = assay: as above; conditions: Gynecologic cancer cell panel viability, ATPlite luminescence, 48 h; series mostly up to 57.5 µM
Outline: as §1

OV90 = assay: as above; conditions: Gynecologic cancer cell panel viability, ATPlite luminescence, 48 h; series mostly up to 57.5 µM
Outline: as §1

CAOV3 = assay: as above; conditions: Gynecologic cancer cell panel viability, ATPlite luminescence, 48 h; series mostly up to 57.5 µM
Outline: as §1

CASKI = assay: as above; conditions: Gynecologic cancer cell panel viability, ATPlite luminescence, 48 h; series mostly up to 57.5 µM
Outline: as §1

[1] = qHTS assay to identify inhibitors of the type 1 interferon - major histocompatibility complex class I in skeletal muscle: Counter screen cell viability and HiBit confirmation (AID 1347412); conditions: iHSKM muscle cells + IFN-b, HiBiT or CellTiter-Glo, 24 h, at 45.9 µM (top of the series); also: nearly all actives have a fitted effect of over 60% in size
Outline: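 After 24 h with human IFN-beta (4 ng/ml) and compound titrations (top 46 uM final, 1:3, 12 points), HLA-B HiBit myoblasts were lysed for either Nano-Glo HiBiT luminescence or CellTiter Glo viability on paired plates.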
% is scaled to controls: 0 for no effect and ±100 for the full control effect.

Cc1nc(NC(=O)N2CCC[C@H]2C(N)=O)sc1-c1ccnc(C(C)(C)C(F)(F)F)c1
active: Potency (SKOV3) 12.6 µM
inactive: Potency (C33A) | Potency (Es-2) | Potency (HeLa) | Potency (Hek293T) | Potency (JEG-3) | Potency (PA-1) | Potency (Tov-21-G) | Potency (Tov112D)

Nc1nc(NC2CC2)cc(-c2cccc(Cl)c2Cl)n1
active: Potency (HeLa) 20 µM | Potency (PA-1) 28.2 µM | Potency (SKOV3) 14.1 µM | Potency (Tov112D) 12.6 µM
inactive: Potency (C33A) | Potency (OV90)

O=S(=O)(c1ccc(Cl)cc1)N1CCN(c2ccnc3cc(Cl)ccc23)CC1
inactive: Potency (CAOV3) | Potency (CASKI) | Potency (Es-2) | Potency (HeLa) | Potency (Hek293T) | Potency (JEG-3) | Potency (OV90) | Potency (PA-1) | Potency (SKOV3) | Potency (Tov-21-G) | Potency (Tov112D)

CN(C)CCC(CSc1ccccc1)Nc1ccc(S(=O)(=O)NC(=O)c2ccc(N3CCN(Cc4ccccc4-c4ccc(Cl)cc4)CC3)cc2)cc1[N+](=O)[O-] (configuration not stated)
inactive: Potency (C33A) | Potency (Es-2) | Potency (HeLa) | Potency (Hek293T) | Potency (JEG-3) | Potency (PA-1) | Potency (Tov-21-G) | Potency (Tov112D)

CC(=O)Nc1nc(C)c(-c2nc(N3CCCC(O)C3)no2)s1 (configuration not stated)
inactive: Potency (C33A) | Potency (Es-2) | Potency (Tov112D)

CCN(CC)C(=O)c1ccc(Nc2nc(OCC3CCCCC3)c3[nH]cnc3n2)cc1
active: Potency (HeLa) 28.2 µM
inactive: Potency (C33A) | Potency (Es-2) | Potency (Hek293T) | Potency (JEG-3) | Potency (OV90) | Potency (Tov112D)

Cn1ncc(Cl)c1-c1cc(C(=O)NC(CN)Cc2ccc(F)c(F)c2)oc1Cl (configuration not stated)
inactive: Potency (Es-2) | Potency (HeLa) | Potency (Tov112D)
active: Potency (C33A) 3.16 µM | Potency (Hek293T) 794 nM

CC(C)C[C@@H](N)C(=O)N[C@H]1C(=O)N[C@@H](CC(N)=O)C(=O)N[C@H]2C(=O)N[C@H]3C(=O)N[C@H](C(=O)N[C@H](C(=O)O)c4cc(O)cc(O)c4-c4cc3ccc4O)[C@H](O)c3ccc(c(Cl)c3)Oc3cc2cc(c3O[C@@H]2O[C@H](CO)[C@@H](O)[C@H](O)[C@H]2O[C@H]2C[C@](C)(N)[C@H](O)[C@H](C)O2)Oc2ccc(cc2Cl)[C@H]1O
inactive: Potency (CAOV3)

Cc1sc2c(c1C)C(c1ccc(Cl)cc1)=N[C@@H](CC(=O)Nc1ccc(OCCOCCOCCOCCNc3cccc4c3C(=O)N(C3CCC(=O)NC3=O)C4=O)cc1)c1nnc(C)n1-2 (some centres not stated)
inactive: Potency (C33A) | Potency (Hek293T) | activity change, negative = inhibition ([1]; Viability) 0.552%
active: Potency (SKOV3) 2.82 µM

Cc1cc2c(c(=O)o1)C=C1CC[C@H]([C@H](C)Cn3cnc(=N)c4[nH]cnc43)C[C@@H]1O2
inactive: Potency (CAOV3) | Potency (CASKI) | Potency (Es-2) | Potency (HeLa) | Potency (Hek293T) | Potency (JEG-3) | Potency (OV90) | Potency (PA-1) | Potency (SKOV3) | Potency (Tov-21-G) | Potency (Tov112D)

Cc1cc2occ(CN(C)CCN(C)Cc3cn(-c4cccc(C(F)(F)F)c4)c4ccccc34)c(=O)c2cc1C
active: Potency (C33A) 31.6 µM | Potency (Tov-21-G) 28.2 µM

O=C(CN1C2=NCCN2c2ccccc21)c1ccc(-c2ccccc2)cc1
inactive: Potency (C33A) | Potency (Es-2) | Potency (HeLa) | Potency (Hek293T) | Potency (JEG-3) | Potency (PA-1) | Potency (Tov112D)

NC(=O)CCCSc1nc(N)nc(-c2c(Cl)cc3c4c(cccc24)COC3)n1
active: Potency (C33A) 0.891 µM | Potency (OV90) 708 nM | Potency (PA-1) 0.891 µM | Potency (Tov-21-G) 1 µM
inactive: Potency (HeLa)

COC1CC(O[C@H]2CC[C@]3(C)C4CC[C@@]5(C)C(=O)[C@]4(CC[C@@H]3C2)CC[C@@H]5C2=CC(=O)OC2)OC(C)C1OC1OC(COC2OC(CO)C(O)C(O)C2O)C(O)C(O)C1O (some centres not stated)
active: Potency (C33A) 2.82 µM | Potency (Es-2) 2.82 µM | Potency (PA-1) 3.16 µM | Potency (Tov-21-G) 2.24 µM | Potency (Tov112D) 1.12 µM

CC(C)(C)Sc1c(CC(C)(C)C(=O)O)n(Cc2ccc(Cl)cc2)c2ccc(OCc3ccc4ccccc4n3)cc12
inactive: Potency (C33A) | Potency (Es-2) | Potency (HeLa) | Potency (Hek293T) | Potency (JEG-3) | Potency (OV90) | Potency (PA-1) | Potency (Tov-21-G) | Potency (Tov112D)

C#Cc1cccc(Nc2nc3cc(C(=O)O)ccc3c3cncnc23)c1
inactive: Potency (C33A) | Potency (JEG-3) | Potency (SKOV3) | Potency (Tov112D)
active: Potency (HeLa) 11.2 µM | Potency (PA-1) 3.55 µM

CCCOc1ccc(CCc2nc3cc(-c4c(C)noc4C)ccc3n2CCN2CCOCC2)cc1
inactive: Potency (C33A) | Potency (Es-2) | Potency (HeLa) | Potency (Hek293T) | Potency (JEG-3) | Potency (OV90) | Potency (PA-1) | Potency (Tov-21-G) | Potency (Tov112D)

CC1(C(=O)Nc2ccc(F)nc2)CCCN1c1nc(Nc2cc(C3CC3)[nH]n2)c2cccn2n1 (configuration not stated)
active: Potency (Hek293T) 5010 nM | Potency (OV90) 3550 nM | Potency (Tov-21-G) 14.1 µM
inactive: Potency (C33A) | Potency (Es-2) | Potency (Tov112D)

COc1cc(N2CCC(O)CC2)ccc1Nc1nc(Nc2ccccc2S(=O)(=O)C(C)C)c2[nH]cnc2n1
inactive: Potency (C33A) | Potency (Es-2) | Potency (Hek293T) | Potency (JEG-3) | Potency (OV90) | Potency (PA-1) | Potency (SKOV3) | Potency (Tov112D)

CCn1nc(C2CCN(C(=O)CCO)CC2)nc1-c1cnc(N)c(-c2nnc(C(C)(C)C)o2)n1
active: Potency (SKOV3) 1.78 µM
inactive: Potency (C33A) | Potency (Es-2) | Potency (HeLa) | Potency (Hek293T) | Potency (JEG-3) | Potency (OV90) | Potency (Tov112D) | activity change, negative = inhibition ([1]; HiBiT) -28.4%

COc1ccccc1C(=O)Nc1cccc(NC(=O)c2cccc(C)c2)c1
inactive: Potency (CAOV3) | Potency (CASKI) | Potency (Es-2) | Potency (HeLa) | Potency (Hek293T) | Potency (JEG-3) | Potency (OV90) | Potency (PA-1) | Potency (SKOV3) | Potency (Tov-21-G) | Potency (Tov112D)
